Experimental data reported in PubChem BioAssay (NCATS).
Values without a mark were called inactive. Inconclusive results are not listed. A call without a number means that no potency is given here. The source made the active and inactive calls. Unless noted, calls come from the whole dose curve; as a rule, active = well fitted curve in either direction with a large enough effect (not every such curve was filed as active); inconclusive = small, poorly fitted or top-dose-only effect, or another doubt; inactive = flat fitted curve, though single readings scatter.

Experiments:
[1] = AP1 Signaling Pathway (AID 357); details: ME-180 AP-1-bla reporter, EGF-induced, beta-lactamase ratio, 5 h; at 17.2 µM (top of the series) unless noted
Procedure, shortened: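 AP-1-bla ME-180 cells with beta-lactamase reporter under AP-1 response element, stimulated with EC50 EGF; compounds titrated, 5 hours at 37 degrees Celsius. CCF4 read at 460/530 nm ratio; positive and negative modulators judged by AC50.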

[2] = NFAT Signaling Pathway (AID 444); details: Jurkat NFAT-bla M1, carbachol, beta-lactamase ratio, 5 h; at 17.2 µM (top of the series) unless noted;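 note: carbachol stimulus at about its EC50 of 1 µM final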
Procedure, shortened: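 Jurkat cells with NFAT-driven β-lactamase reporter and co-expressed M1 receptor, stimulated with carbachol (final 1 uM, ~EC50), compound titration, 5 h at 37 °C. CCF4 loaded 1 h at RT; 460/530 nm ratio gave %activity and AC50.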

[3] = Stat Signaling Pathway (AID 446); details: ME-180 SIE beta-lactamase reporter, IL-6 stimulated, 5 h; at 17.2 µM (top of the series) unless noted;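 note: ME-180 cervical cancer cells given 40 pM IL-6 alongside compound; SIE-controlled beta-lactamase reporter measured as 460/530 nm FRET emission ratio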
Procedure, shortened: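 Screening format detects activators and inhibitors alike: ME-180 SIE-bla cells stimulated at 40 pM IL-6 for 5 hrs with compound, then dual-emission beta-lactamase read at 405 nm excitation.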

[4] = target: Glucocorticoid receptor (Homo sapiens) (UniProt P04150); assay: GR-GFP Redistribution (AID 450;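 active = compounds whose dose series gives a full or clear partial fitted curve of increased nuclear translocation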; note: potency is the fitted concentration of half-maximal effect)
Chain of Glucocorticoid receptor (Homo sapiens) (P04150 whole entry, looked up, the tested form may be a part): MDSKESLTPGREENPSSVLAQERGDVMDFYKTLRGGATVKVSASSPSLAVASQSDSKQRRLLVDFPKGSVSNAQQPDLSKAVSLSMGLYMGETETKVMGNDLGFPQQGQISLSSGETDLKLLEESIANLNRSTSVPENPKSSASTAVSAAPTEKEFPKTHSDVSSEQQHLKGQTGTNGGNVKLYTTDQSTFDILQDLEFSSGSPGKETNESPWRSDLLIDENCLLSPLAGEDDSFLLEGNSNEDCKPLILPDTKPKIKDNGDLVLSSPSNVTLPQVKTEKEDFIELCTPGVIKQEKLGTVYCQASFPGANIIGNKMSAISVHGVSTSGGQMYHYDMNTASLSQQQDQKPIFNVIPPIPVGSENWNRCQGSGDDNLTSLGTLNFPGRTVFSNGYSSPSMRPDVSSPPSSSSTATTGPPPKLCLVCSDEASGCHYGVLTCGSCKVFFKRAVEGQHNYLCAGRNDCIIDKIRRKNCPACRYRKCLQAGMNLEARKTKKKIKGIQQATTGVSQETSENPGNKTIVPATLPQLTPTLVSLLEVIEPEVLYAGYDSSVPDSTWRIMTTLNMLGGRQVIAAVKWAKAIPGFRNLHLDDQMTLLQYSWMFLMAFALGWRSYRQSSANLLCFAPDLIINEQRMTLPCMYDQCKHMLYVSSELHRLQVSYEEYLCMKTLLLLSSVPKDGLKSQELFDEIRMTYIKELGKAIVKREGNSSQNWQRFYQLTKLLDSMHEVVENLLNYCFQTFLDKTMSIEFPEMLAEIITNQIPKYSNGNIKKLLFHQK

[5] = target: Glucocorticoid receptor (Homo sapiens) (UniProt P04150); assay: GR-EFC Redistribution (AID 451; calls by dose curve; note: potency is the fitted concentration of half-maximal effect); details: CHO-K1 GR-EFC translocation, beta-gal luminescence, 2 h
Procedure, shortened: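 CHO-K1 cells expressing nuclear EA and GR-ED fragments of b-gal; compounds titrated up to 46 uM final, 2 h at 37 C. GR nuclear translocation read as complemented b-gal luminescence after 1 h RT detection.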

[6] = target: Mitogen-activated protein kinase 10 (Mus musculus) (UniProt Q61831); assay: JNK3 AlphaScreen Assay (AID 530);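 note: kinase came from lysate of stimulated human HepG2 cells; signal reports phosphorylation of biotinylated GST-cJun 1-79 at Ser73 with 10 µM ATP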
Procedure, shortened: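 Pre-activated (IL-1β/TNFα) JNK3 in HepG2 lysates phosphorylates biotin-GST-cJun(1-79), 10 uM ATP; anti-phospho-cJun(Ser73) AlphaScreen read at room temperature, pH 7.6 Tris buffer. Compounds pre-incubated 15 min as titrations.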

[7] = target: 3',5'-cyclic-AMP phosphodiesterase 4B (Homo sapiens) (UniProt Q07343); assay: qHTS Assay for Inhibitors of PDE-IV (AID 607; active = well fitted activation curve with a large enough effect in the main read-out, with a control signal flat, not every such curve was filed as active)
Chain of 3',5'-cyclic-AMP phosphodiesterase 4B (Homo sapiens) (Q07343 whole entry, looked up): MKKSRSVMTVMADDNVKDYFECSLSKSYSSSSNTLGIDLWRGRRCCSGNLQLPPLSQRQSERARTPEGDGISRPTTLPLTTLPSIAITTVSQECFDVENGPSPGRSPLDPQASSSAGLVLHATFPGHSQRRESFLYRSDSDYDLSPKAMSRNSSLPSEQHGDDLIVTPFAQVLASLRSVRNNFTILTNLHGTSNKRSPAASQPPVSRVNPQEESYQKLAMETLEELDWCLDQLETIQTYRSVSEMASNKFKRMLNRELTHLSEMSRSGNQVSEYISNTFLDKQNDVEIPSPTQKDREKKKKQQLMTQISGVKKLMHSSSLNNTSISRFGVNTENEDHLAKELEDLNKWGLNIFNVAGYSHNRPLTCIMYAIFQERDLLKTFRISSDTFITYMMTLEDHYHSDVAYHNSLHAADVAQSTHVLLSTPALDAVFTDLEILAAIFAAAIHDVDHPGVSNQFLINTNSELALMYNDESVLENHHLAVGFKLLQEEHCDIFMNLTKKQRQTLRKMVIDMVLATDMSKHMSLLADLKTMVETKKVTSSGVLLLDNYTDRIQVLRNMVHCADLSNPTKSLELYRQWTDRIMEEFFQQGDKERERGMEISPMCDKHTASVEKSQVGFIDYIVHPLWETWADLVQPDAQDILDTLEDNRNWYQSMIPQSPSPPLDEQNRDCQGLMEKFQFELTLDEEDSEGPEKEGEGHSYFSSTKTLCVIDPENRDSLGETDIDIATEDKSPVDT
Procedure, shortened: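 The readout is membrane depolarisation from a cAMP-sensing CNG channel, detected with a potential dye at ex 535/em 590. Cells were HEK293-derived (endogenous PDE-IV) at 1000 cells/well, titrated up to 22.9 uM final.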

[8] = target: Guanine nucleotide-binding protein G(i) subunit alpha-1 (Homo sapiens) (UniProt P63096); assay: qHTS Assay for Inhibitors of RGS12 GoLoco Motif Activity (Green Fluorophore) (AID 879; active = well fitted curve in the direction sought with a large enough effect; an effect the other way counts as inactive or inconclusive;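 note: negative values mean loss of peptide binding seen as reduced polarization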)
Chain of Guanine nucleotide-binding protein G(i) subunit alpha-1 (Homo sapiens) (P63096 whole entry, looked up): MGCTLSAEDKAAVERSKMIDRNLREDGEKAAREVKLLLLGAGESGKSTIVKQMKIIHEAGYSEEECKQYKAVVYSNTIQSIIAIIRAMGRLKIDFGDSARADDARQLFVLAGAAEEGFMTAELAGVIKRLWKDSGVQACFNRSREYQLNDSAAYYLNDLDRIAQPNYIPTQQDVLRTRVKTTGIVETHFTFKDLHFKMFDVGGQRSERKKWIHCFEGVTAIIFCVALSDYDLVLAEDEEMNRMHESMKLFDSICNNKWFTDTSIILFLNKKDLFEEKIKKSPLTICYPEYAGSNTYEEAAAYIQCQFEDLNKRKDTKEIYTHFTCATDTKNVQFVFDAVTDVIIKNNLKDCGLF
Procedure, shortened: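 Fluorescence polarization assay: 50 nM Gαi1 with 10 nM FITC-labeled RGS12 GoLoco peptide in 10 mM Tris pH 7.5, 150 mM NaCl, 0.1 mM GDP, 0.05% NP40, 10 min at room temperature with compound.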

[9] = qHTS Assay for Identification of Small Molecule Antagonists for NFkB Signaling Pathway (AID 895; active = well fitted inhibition curve with a large enough effect in the signal ratio, with a control signal flat, not every such curve was filed as active; the % refers to the signal ratio)
Procedure, shortened: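 ME-180 NFkB-bla cells (beta-lactamase under NFkB response element), plated overnight, treated with compound then 10 pM TNF alpha (about EC50) for 5 hrs at 37 C. LiveBLAzer FRET read at 460/530 nm emission, 405 nm excitation.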

[10] = qHTS Assay for Identification of Small Molecule Agonists for Thrombopoietin (TPO) Signaling Pathway (AID 917; active = well fitted curve in the direction sought with a large enough effect; an effect the other way counts as inactive or inconclusive)
Procedure, shortened: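 Murine Ba/F3 cells expressing human TPO receptor and GPIIb-promoter luciferase, IL-3-starved overnight, given compound plus TPO at 26 pM (EC50). After 24 h at 37 C, 5% CO2, luminescence read.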

[11] = target: Muscarinic acetylcholine receptor M1 (Rattus norvegicus) (UniProt P08482); assay: qHTS Assay for Antagonists of Acetylcholine Muscarinic M1 Receptor: Measurement of IP-One Response (AID 944; active = well fitted curve in the direction sought with a large enough effect; an effect the other way counts as inactive or inconclusive; note: nearly all actives have a fitted effect of over 75% in size)
Chain of Muscarinic acetylcholine receptor M1 (Rattus norvegicus) (P08482 whole entry, looked up): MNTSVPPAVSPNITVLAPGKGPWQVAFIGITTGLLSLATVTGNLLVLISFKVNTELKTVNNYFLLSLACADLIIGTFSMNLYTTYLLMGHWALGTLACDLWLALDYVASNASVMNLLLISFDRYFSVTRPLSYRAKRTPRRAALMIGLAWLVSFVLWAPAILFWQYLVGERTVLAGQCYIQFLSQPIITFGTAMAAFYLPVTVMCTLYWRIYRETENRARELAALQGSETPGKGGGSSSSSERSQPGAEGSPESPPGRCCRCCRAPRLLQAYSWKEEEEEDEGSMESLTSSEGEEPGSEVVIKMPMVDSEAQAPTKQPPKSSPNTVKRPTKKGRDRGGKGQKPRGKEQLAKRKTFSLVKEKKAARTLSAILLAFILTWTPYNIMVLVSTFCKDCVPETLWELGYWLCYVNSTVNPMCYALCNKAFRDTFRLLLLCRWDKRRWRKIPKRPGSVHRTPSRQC
Procedure, shortened: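 M1-CHO (rat), 2000 cells/well, overnight recovery; cpd 10 min; carbachol EC80 (200 nM), 30 min, HEPES buffer + 50 mM LiCl pH 7.4; IP-One HTRF, Ex 337, Em 620/665 nm.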

[12] = target: Pyruvate kinase (Leishmania mexicana) (UniProt Q27686); assay: qHTS Validation Assay for Inhibitors of Leishmania Mexicana Pyruvate Kinase (AID 945; active = well fitted curve in the direction sought with a large enough effect; an effect the other way counts as inactive or inconclusive)
Chain of Pyruvate kinase (Leishmania mexicana) (Q27686 2-499 E452W): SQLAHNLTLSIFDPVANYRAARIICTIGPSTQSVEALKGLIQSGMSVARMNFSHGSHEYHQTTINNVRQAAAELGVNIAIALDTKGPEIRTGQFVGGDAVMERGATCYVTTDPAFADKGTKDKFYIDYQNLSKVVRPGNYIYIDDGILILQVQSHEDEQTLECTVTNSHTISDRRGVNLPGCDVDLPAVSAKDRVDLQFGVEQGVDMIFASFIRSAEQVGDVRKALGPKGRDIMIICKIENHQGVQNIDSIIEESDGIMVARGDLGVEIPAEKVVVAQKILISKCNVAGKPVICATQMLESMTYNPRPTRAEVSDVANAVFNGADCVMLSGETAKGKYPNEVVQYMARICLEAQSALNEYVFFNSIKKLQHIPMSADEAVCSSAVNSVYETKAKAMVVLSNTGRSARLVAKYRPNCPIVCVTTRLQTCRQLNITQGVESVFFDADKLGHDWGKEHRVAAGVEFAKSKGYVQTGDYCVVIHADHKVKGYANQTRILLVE
Procedure, shortened: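 Read-out: luminescence from PKLight stop/detection reagent, data normalized to DMSO. Reaction: 0.2 nM E451W LmPYK, 0.5 mM PEP, 0.1 mM ADP, pH 7.2, 1 h room temperature.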

[13] = target: Pyruvate kinase PKM (Homo sapiens) (UniProt P14618); assay: qHTS Assay for Activators of Human Muscle Pyruvate Kinase (AID 954; active = well fitted curve in the direction sought with a large enough effect, not every such curve was filed as active)
Chain of Pyruvate kinase PKM (Homo sapiens) (P14618 whole entry, looked up): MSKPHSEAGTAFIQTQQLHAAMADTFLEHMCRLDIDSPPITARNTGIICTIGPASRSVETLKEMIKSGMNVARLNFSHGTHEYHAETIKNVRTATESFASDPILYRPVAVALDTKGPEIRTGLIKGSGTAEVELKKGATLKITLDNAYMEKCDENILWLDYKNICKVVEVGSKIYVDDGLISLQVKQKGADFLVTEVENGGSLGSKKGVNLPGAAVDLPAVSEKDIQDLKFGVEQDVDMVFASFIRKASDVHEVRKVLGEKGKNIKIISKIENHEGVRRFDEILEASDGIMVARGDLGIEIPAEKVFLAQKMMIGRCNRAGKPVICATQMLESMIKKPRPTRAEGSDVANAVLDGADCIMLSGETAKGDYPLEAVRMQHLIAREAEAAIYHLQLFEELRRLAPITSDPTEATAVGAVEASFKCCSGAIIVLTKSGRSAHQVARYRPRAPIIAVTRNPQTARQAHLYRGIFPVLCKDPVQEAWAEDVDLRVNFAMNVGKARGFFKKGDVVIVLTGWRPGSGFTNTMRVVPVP
Procedure, shortened: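 Reaction: 0.1 nM purified PKM2 with 0.5 mM phosphoenolpyruvate and 0.1 mM ADP, room temperature, 1 h. Readout: luciferase-based ATP luminescence after stop reagent. Activators judged against a 0.3 nM enzyme column.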

[14] = target: Alpha-galactosidase A (Homo sapiens) (UniProt P06280); assay: Counterscreen for Glucocerebrosidase Inhibitors: qHTS Assay for Human alpha-Galactosidase at pH 4.5 (AID 992; active = well fitted curve in the direction sought with a large enough effect; an effect the other way counts as inactive or inconclusive)
Chain of Alpha-galactosidase A (Homo sapiens) (P06280 whole entry, looked up): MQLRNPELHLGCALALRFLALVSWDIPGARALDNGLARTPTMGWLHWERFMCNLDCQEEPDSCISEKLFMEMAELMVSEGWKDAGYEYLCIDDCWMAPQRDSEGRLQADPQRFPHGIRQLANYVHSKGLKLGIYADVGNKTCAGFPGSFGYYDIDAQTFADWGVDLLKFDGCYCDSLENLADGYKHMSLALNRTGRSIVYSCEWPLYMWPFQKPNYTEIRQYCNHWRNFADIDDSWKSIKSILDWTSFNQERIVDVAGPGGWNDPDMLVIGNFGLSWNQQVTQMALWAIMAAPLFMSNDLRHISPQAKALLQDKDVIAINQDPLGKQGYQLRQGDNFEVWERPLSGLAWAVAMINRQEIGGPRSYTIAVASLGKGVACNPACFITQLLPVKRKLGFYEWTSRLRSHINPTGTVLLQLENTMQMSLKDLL
Procedure, shortened: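 Concentration-response curves (0.7 nM to 77 uM final) were modeled with the Hill equation to give AC50. Reactions: 2 nM enzyme, 80 uM fluorogenic alpha-galactoside, pH 4.5 citric acid buffer, 20 min, room temperature.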

[15] = target: alpha-glucosidase (Oryza sativa, rice) (UniProt Q653V4); assay: Counterscreen for Glucocerebrosidase Inhibitors: qHTS Assay for Rice alpha-Glucosidase at pH 5.0 (AID 997; active = well fitted curve in the direction sought with a large enough effect; an effect the other way counts as inactive or inconclusive)
Procedure, shortened: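 Rice alpha-glucosidase (4 nM final) with 400 uM 4-methylumbelliferyl-alpha-D-glucopyranoside in citrate buffer pH 5.0, 20 min at room temperature, stopped at pH 10; fluorescence 365/440 nm, compounds 0.7 nM–77 uM, AC50 from Hill fits.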

Row | SMILES | activity change, negative = inhibition [1] | activity change, negative = inhibition [2] | activity, negative = inhibition [3] | Potency [4] | Potency [5] [µM] | Potency [6] | Potency [7] | outcome [8] | Potency [9] | Potency [10] | Potency [11] | Potency [12] | outcome [13] | outcome [14] | outcome [15]
1 | N[C@H](Cc1cccc(-c2ccccc2CP(=O)(O)O)c1)C(=O)O | 8.92% [at 38 µM] | 12.7% [at 38 µM] | 1.71% [at 38 µM] | > 46 µM | > 46 | inactive | inactive | inactive | inactive | inactive | inactive | inactive | inactive | inactive | inactive
2 | CNc1oc(-c2ccc(Cl)cc2)nc1C#N | -1.98% | 18.3% | 5.14% | > 20.6 µM | – | – | – | – | – | – | – | – | – | – | –
3 | Nc1ncn([C@@H]2O[C@@H](CO)[C@@H](O)[C@H]2O)c(=O)n1 | -29.6% [at 38 µM] | -6.36% [at 38 µM] | 2.98% [at 38 µM] | > 46 µM | > 46 | inactive | inactive | – | – | – | – | – | – | – | –
4 | CC(=O)[C@@]1(O)CC[C@@H]2[C@@H]3CCC4=CC(=O)CC[C@@]4(C)[C@H]3CC[C@]21C | 4.89% [at 38 µM] | -13.4% [at 38 µM] | -11.8% [at 38 µM] | 0.162 µM (active) | – | inactive | inactive | inactive | – | inactive | – | inactive | inactive | inactive | inactive
